# Bioassay records as filed in PubChem.
# Lassa entry inh – inhibitors of Lassa virus binding or cell entry | Lassa virus pseudotype entry inhibition, cell reporter | Potency, µM (series often up to 37.9 µM), without a hit: at the top dose activity change, negative = inhibition, actives largely listed as inhibitors | actives 1.2% (n = 300,000); calls by dose curve; tested in HEK293 cells; note: nearly all actives have a fitted effect of over 50% in size
# MARV entry inh – inhibitors of Marburg virus binding or cell entry. AID 540276. Marburg virus pseudotyped entry inhibition, cell reporter. Potency, µM (titrated, usually from 37.8 µM), for inactives: top-dose activity change, negative = inhibition, hits mostly inhibitors. actives 1.8% (n = 300,000); calls by dose curve; tested in HEK293 cells
# VACV mCherry inh – vaccinia inhibition (mCherry reporter); Potency, µM (doses to about 36.5 µM), inactives show top-dose activity change, negative = inhibition, usual class: inhibitors; AID 720579; Vaccinia virus mCherry reporter infection, fluorescence; actives 0.63% (n = 310,000); calls by dose curve; tested in A549 cells; note: nearly all actives have a fitted effect of over 35% in size
# HCV inh – blocks hepatitis C virus. Huh7.5.1 HCVcc-Cre infection, luciferase reporter, 44 h. Potency, µM (series often up to 41.8 µM), inactives show top-dose activity change, negative = inhibition, actives largely listed as inhibitors. actives 3.4% (n = 340,000). AID 651820; active = well fitted inhibition curve with a large enough effect; inconclusive = small, poorly fitted or top-dose-only effect, or another doubt; inactive = no such curve, though single readings can be large or run the other way
#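 Seed cells (1,000/well) for 4 h; treat with compound and infect with HCVcc-Cre, moi about 0.5. Incubate 44 h, then detect luciferase activity.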
# FMDV antiviral – foot and mouth disease virus antiviral activity. FMDV antiviral cell-based qHTS. Potency, µM (highest dose often 57.9 µM), without a hit: top-dose activity change, negative = inhibition, usual class: inhibitors. actives 1.2% (n = 410,000). AID 1159524; calls by dose curve; tested in HEK293T cells; note: read-out not given here; nearly all actives have a fitted effect of over 45% in size
# VACV Venus inh – vaccinia inhibition (Venus reporter) | Vaccinia virus Venus reporter expression, fluorescence | actives 0.46% (n = 330,000) | Potency, µM (highest dose often 36.5 µM), inactives show at the highest dose activity change, negative = inhibition, hits mostly inhibitors; calls by dose curve; tested in A549 cells; note: nearly all actives have a fitted effect of over 30% in size
# The depositor's hits bear a star; i = inactive; ? = inconclusive; . = no result given; ! = not confirmed by another sample; [ ] = another dose, or the depositor's remark. The list is not random: actives were taken first. Their share in the collection is about 5.3%. % is set by controls: 0 for no effect and ±100 for the full control effect; potency is the fitted concentration of half-maximal effect.
SMILES,Lassa entry inh,MARV entry inh,VACV mCherry inh,HCV inh,FMDV antiviral,VACV Venus inh
CCO[C@H]1OC(C(=O)NCc2nc3ccccc3[nH]2)=C[C@@H](c2csc3ccccc23)[C@@H]1CCCO,.,.,11%,1µM*,0%,-19%
CN(C)c1ccc(/C=C/c2ccc3cc(N)ccc3n2)cc1,.,.,14%,.,.,12%
Cc1ccc(-n2c(-c3ccco3)nc3c(cnn3-c3ccc(C)cc3)c2=O)cc1,?,?,-18%,8%,28µM*!,-23%
O=[N+]([O-])c1ccc(CN2CCCCCC2)cc1,?,12%,i,-3%,-2%,6%
COc1ccc(-c2nc(C(=O)N3CCN(C)CC3)sc2-c2ccc(OC)cc2)cc1,.,.,.,.,-2%,.
COC(=O)NC(CC(C)=O)c1ccc(Cl)cc1 (stereo not given),.,3%[14.2 µM],.,.,.,.
COc1ccc(C(=O)NNc2ncnc3c2cnn3-c2ccc(C)cc2C)cc1,1%[46.1 µM],.,i,.,5%,-9%
CN(C)c1ccc(/C=N/N=C2/NC(=O)/C(=C/c3ccc([N+](=O)[O-])cc3)S2)cc1,2µM*,?,-21%,6%,8.9µM*,2%
Cc1ccn2c(C(=O)c3ccc(Cl)cc3)cnc2c1,18µM*,?,-8%,?,-12%,-4%
COc1ccc(C)cc1NC(=O)c1ccoc1C,11%,15%,.,14µM*,-12%,-9%
COc1cc2nc(N3CCN(C(=O)OCc4ccccc4)[C@H](C(=O)NC(C)(C)C)C3)nc(N)c2cc1OC,.,?,-2%,?,-15%,-16%
COc1ccccc1CC(NC(C)=O)C(=O)NC1CCN(C(=O)Nc2ccccc2F)CC1 (stereo not given),-1%,0%[46.1 µM],17%,7%,7%,5%
Cc1nc2cc(NC(=O)C3CC34CCN(Cc3ccc(O)c(Cl)c3)CC4)ccc2s1 (stereo not given),.,.,i,.,6%,-12%
COc1cc([N+](=O)[O-])cc(/C=N/NC(=O)c2ccc(NC(=O)c3ccc(C)cc3)cc2)c1O,?,1.1µM*,1%,2.5µM*,?,4%
O=C(OCc1cc([N+](=O)[O-])cc2c1OCOC2)c1cccnc1SC(F)F,1%,-1%,-14%,1µM*,-16%,-10%
COc1ccc(CNC(=O)c2ccc3c(c2)N(Cc2c(F)cccc2Cl)C(=O)CS3)cc1,?,11µM*,-18%,.,-25%,-14%
CCCC(=O)Nc1nc2c(OC)ccc(OC)c2s1,.,.,0%,8.9µM*,3%,-4%
CN(c1ccccc1)S(=O)(=O)c1cccc(NC(=O)CCNC(=O)c2ccc([N+](=O)[O-])cc2)c1,?,4%,-10%,11µM*,40µM*,-16%
COc1ccc(CN2CCC(CO)(CCOc3ccccc3)CC2)c(OC)c1C,?,?,-17%,?,-27%,-11%
Cc1cccc(C)c1NC(=O)c1nc(S(=O)(=O)Cc2ccccc2)ncc1Cl,?,11µM*,-29%,?,28µM*,-9%
Cc1cc(S(=O)(=O)NCCc2csc(-c3cccc(F)c3)n2)ccc1F,-9%[46.1 µM],.,?,.,22%,11µM*
CCN1C(=NCc2ccco2)N[C@@H](c2ccccc2)[C@H](C(=O)OC)[C@H]1C,.,13%[14.2 µM],.,.,.,.
CCCCCc1ccc(CC(=O)Nn2c(C)nc3ccccc3c2=O)cc1,-19%,1%,-30%,?,.,-25%
Cc1cccc(C)c1NC(=O)c1cc(S(=O)(=O)N2CCc3ccccc3C2)ccc1F,?,.,-2%,.,?,-4%
C=CC[C@@H]1C=C[C@@H](Oc2ccc(OC)cc2)[C@H](CO)O1,.,-15%[14.2 µM],.,.,.,.
CCCCCN(C(=O)CN1CCC(Cc2ccccc2)CC1)c1c(N)n(CCCC)c(=O)[nH]c1=O,?,10µM*,-16%,?,-16%,-16%
CCN(CC)C(=O)Cn1c(=O)n(CCCCCC(=O)NCc2ccccc2Cl)c(=O)c2sccc21,-22%[46.1 µM],?,-11%,.,-10%,-6%
CCc1ccc(N/C(SCc2ccccc2C)=C(/C#N)C(=O)NCc2ccco2)cc1,8.2µM*,?,.,?,-10%,.
